Source: paper PMC7862700, “An all-to-all approach to the identification of sequence-specific readers for epigenetic DNA modifications on cytosine”

Experiments:
Assay in all cases: DAPPL (digital affinity profiling via proximity ligation, sequencing); 10 mM Tris-HCl pH 7.5, 50 mM NaCl, 1 mM DTT, 4% glycerol, room temperature, 30 min; GST-TFs on glutathione beads, 16-mer random dsDNA library, 0.1% formaldehyde crosslink after washing; high values mean tight binding
Conditions in all cases: protein: recombinant; tags: N-terminal GST; dsDNA, one strand shown
[1] = target: T1, ELK1 (Homo sapiens, UniProt P19419 1-428)
T1 sequence: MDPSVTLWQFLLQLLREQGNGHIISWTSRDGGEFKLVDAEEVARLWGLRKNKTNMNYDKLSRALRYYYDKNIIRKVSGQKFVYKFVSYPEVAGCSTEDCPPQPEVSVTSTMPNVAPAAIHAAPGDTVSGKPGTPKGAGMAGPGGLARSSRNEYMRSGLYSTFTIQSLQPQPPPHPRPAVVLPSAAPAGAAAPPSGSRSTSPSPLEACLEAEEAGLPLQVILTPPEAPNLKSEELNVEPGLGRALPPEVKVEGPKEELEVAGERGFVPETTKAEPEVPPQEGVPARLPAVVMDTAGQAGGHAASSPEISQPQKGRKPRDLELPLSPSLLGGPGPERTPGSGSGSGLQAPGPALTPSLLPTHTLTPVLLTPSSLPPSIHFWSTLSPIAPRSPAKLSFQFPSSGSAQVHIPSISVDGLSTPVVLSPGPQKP
Summary of the method: (§1)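 Binding signal is each hexamer's read frequency for a factor divided by its frequency in the tag-only sample. The factors were GST-fused human transcription factors from yeast, captured on glutathione beads, DNA-barcoded and pooled with that sample. Pools were incubated with 200 nmole of a random double-stranded 16-mer DNA library in Tris/NaCl/DTT/glycerol buffer at room temperature for 30 min, then washed, crosslinked with 0.1% formaldehyde, proximity-ligated with BsaI/T4 ligase (1 h, 37 °C), PCR-amplified and sequenced on an Illumina NextSeq500.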

[2] = target: T2, ERG (Homo sapiens, UniProt P11308 1-479)
T2 sequence: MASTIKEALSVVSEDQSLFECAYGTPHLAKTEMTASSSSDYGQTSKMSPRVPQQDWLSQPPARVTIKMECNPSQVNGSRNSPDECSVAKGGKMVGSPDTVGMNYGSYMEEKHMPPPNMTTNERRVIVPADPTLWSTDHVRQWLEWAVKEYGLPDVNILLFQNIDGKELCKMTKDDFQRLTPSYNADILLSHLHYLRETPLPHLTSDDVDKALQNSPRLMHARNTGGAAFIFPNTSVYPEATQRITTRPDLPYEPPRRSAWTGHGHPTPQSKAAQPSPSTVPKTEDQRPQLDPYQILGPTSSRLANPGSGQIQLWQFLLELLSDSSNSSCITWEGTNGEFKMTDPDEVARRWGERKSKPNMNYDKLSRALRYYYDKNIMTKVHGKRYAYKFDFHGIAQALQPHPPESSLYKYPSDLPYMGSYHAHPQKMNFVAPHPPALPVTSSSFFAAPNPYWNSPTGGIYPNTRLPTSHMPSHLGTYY
Summary of the method: as §1

[3] = target: T3, EHF (Homo sapiens, UniProt Q9NZC4 1-300)
T3 sequence: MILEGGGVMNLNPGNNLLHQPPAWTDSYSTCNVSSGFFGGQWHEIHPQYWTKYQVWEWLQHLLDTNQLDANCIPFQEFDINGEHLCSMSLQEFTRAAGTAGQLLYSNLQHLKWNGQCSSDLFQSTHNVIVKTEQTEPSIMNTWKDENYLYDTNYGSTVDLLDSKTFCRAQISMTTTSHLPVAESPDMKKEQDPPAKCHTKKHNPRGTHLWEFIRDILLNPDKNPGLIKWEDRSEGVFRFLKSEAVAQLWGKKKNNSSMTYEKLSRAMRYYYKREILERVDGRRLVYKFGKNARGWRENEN
Summary of the method: as §1

[4] = target: SPI1 (Homo sapiens, UniProt P17947 1-270)
Summary of the method: as §1

[5] = target: ETV5 (Homo sapiens, UniProt P41161 1-510)
Summary of the method: as §1

[6] = target: ELF4 (Homo sapiens, UniProt Q99607 1-663)
Summary of the method: as §1

[7] = target: T4, ELK4 (Homo sapiens, UniProt P28324-2 1-405)
T4 sequence: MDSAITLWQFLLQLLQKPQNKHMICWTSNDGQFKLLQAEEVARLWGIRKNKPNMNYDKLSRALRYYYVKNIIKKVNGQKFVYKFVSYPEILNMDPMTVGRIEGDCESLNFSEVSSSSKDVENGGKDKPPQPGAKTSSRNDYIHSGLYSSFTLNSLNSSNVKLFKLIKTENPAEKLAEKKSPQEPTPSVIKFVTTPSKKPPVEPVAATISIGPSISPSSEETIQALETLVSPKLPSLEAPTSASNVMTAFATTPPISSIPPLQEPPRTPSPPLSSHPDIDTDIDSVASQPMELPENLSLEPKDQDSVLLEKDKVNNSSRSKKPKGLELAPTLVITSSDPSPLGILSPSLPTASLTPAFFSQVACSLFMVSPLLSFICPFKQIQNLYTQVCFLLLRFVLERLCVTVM
Summary of the method: as §1

[8] = target: T5, ELF3 (Homo sapiens, UniProt P78545 1-371)
T5 sequence: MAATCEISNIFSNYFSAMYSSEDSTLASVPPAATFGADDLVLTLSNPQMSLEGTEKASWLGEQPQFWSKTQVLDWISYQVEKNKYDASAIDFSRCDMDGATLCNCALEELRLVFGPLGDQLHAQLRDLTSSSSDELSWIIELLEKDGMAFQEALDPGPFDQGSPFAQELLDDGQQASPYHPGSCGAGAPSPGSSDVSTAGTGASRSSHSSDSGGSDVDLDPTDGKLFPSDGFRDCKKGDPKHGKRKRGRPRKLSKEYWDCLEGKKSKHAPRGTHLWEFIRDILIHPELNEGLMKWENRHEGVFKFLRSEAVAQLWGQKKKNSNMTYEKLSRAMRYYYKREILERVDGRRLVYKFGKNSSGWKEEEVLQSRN
Summary of the method: as §1

[9] = target: T6, ERF (Homo sapiens, UniProt P50548 1-548)
T6 sequence: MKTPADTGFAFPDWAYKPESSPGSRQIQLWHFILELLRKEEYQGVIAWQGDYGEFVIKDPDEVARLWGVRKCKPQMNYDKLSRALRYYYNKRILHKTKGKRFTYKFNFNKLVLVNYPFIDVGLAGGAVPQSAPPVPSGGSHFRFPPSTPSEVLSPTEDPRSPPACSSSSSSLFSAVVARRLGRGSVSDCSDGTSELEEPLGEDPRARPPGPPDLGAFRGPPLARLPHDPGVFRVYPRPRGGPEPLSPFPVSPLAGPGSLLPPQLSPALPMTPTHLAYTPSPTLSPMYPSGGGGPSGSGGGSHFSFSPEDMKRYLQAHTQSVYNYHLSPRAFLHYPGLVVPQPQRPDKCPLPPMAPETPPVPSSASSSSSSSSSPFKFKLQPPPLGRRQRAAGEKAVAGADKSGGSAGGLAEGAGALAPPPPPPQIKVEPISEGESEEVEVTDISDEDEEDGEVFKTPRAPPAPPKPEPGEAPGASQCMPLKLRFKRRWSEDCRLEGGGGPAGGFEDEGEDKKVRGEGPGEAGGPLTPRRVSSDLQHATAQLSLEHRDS
Summary of the method: as §1

[10] = target: T7, ETV3L (Homo sapiens, UniProt Q6ZN32 1-361)
T7 sequence: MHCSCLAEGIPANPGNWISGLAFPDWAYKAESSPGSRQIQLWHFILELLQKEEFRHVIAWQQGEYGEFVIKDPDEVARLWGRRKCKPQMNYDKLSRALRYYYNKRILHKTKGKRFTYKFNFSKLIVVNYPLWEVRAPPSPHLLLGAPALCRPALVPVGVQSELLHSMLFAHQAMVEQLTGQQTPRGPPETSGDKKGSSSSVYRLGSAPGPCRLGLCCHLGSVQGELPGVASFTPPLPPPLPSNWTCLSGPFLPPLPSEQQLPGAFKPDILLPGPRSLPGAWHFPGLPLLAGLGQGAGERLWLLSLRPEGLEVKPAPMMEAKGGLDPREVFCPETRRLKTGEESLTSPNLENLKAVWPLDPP
Summary of the method: as §1

[11] = target: T8, ETS2 (Homo sapiens, UniProt P15036 1-469)
T8 sequence: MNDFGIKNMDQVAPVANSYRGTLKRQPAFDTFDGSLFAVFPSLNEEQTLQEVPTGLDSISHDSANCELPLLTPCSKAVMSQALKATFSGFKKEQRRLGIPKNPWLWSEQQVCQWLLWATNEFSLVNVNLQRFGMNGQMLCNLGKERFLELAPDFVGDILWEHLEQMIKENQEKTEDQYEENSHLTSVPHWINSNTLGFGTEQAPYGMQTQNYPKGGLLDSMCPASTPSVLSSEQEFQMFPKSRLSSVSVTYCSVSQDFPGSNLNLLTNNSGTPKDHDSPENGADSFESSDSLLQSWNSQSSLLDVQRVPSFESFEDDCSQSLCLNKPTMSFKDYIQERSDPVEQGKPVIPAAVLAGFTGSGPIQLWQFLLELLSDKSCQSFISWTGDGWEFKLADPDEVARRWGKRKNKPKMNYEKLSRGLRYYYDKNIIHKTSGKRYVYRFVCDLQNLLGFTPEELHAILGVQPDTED
Summary of the method: as §1

[12] = target: T9, SPDEF (Homo sapiens, UniProt O95238 1-335)
T9 sequence: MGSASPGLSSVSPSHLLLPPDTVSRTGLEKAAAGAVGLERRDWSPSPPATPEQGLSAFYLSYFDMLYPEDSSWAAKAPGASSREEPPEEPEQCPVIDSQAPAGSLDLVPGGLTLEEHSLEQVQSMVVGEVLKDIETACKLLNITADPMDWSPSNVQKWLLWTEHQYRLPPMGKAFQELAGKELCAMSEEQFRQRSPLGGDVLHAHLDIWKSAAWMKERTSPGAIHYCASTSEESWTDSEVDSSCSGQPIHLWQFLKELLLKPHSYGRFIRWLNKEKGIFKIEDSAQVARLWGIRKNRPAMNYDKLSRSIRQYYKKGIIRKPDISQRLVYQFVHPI
Summary of the method: as §1

[13] = target: T10, ETV3 (Homo sapiens, UniProt P41162-2 1-143)
T10 sequence: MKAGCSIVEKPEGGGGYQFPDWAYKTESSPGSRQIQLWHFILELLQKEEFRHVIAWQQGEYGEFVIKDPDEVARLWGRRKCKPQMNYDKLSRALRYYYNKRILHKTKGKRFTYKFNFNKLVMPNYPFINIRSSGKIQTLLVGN
Summary of the method: as §1

[14] = target: ETV6 (Homo sapiens, UniProt P41212 1-452)
Summary of the method: as §1

[15] = target: T11, GABPA (Homo sapiens, UniProt Q06546 1-454)
T11 sequence: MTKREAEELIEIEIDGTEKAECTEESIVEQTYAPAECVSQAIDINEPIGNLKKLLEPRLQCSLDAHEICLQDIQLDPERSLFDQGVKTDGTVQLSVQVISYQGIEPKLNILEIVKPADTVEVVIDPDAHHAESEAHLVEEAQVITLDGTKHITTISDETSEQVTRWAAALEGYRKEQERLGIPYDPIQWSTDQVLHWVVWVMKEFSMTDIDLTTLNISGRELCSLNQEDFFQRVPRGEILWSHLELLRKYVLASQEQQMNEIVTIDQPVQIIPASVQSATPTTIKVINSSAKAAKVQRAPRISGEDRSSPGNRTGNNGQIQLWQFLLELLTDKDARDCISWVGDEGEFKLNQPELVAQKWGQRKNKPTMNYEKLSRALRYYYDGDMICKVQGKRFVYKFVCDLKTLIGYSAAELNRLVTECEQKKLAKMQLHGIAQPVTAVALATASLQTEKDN
Summary of the method: as §1

[16] = target: ELF1 (Homo sapiens, UniProt P32519 1-619)
Summary of the method: as §1

[17] = target: T12, ETV7 (Homo sapiens, UniProt Q9Y603 1-341)
T12 sequence: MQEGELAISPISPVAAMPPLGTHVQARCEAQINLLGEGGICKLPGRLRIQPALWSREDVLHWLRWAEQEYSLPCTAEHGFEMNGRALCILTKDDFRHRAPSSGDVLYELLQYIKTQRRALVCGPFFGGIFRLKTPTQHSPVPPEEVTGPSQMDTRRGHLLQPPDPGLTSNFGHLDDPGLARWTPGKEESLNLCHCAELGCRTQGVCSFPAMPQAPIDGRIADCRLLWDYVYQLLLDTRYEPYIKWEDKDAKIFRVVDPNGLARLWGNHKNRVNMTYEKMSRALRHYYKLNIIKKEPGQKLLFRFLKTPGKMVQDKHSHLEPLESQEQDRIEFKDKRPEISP
Summary of the method: as §1

Chain of ETV5 (P41161 whole entry): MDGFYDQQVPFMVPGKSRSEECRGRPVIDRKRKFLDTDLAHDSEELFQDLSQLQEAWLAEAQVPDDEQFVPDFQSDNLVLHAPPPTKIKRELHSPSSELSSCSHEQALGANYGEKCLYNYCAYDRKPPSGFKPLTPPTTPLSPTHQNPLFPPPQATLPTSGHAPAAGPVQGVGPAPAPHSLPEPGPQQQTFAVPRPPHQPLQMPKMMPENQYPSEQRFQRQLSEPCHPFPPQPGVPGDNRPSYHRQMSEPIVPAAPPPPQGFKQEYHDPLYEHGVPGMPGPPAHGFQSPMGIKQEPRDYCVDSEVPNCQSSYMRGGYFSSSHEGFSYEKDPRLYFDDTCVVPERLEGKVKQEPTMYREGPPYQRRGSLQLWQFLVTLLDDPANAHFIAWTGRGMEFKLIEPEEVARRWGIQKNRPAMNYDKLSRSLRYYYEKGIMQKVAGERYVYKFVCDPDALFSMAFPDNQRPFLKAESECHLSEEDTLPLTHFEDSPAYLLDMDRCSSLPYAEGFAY
Chain of ELF1 (P32519 whole entry): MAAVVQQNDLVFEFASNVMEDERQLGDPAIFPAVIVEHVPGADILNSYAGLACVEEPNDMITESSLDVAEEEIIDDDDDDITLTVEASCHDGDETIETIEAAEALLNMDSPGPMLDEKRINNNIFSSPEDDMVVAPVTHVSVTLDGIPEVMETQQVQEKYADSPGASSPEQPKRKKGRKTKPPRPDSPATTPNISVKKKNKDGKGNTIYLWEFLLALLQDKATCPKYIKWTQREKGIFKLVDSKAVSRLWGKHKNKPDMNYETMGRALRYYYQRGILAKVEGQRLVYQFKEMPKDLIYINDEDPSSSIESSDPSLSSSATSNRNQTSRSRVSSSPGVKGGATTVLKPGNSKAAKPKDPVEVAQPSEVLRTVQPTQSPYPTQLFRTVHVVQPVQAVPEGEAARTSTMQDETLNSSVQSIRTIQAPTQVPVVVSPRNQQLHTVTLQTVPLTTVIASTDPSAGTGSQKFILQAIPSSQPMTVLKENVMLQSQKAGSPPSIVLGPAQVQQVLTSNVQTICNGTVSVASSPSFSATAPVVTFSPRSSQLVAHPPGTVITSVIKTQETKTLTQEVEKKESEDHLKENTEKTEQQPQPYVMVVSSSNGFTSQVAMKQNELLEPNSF
Chain of ELF4 (Q99607 whole entry): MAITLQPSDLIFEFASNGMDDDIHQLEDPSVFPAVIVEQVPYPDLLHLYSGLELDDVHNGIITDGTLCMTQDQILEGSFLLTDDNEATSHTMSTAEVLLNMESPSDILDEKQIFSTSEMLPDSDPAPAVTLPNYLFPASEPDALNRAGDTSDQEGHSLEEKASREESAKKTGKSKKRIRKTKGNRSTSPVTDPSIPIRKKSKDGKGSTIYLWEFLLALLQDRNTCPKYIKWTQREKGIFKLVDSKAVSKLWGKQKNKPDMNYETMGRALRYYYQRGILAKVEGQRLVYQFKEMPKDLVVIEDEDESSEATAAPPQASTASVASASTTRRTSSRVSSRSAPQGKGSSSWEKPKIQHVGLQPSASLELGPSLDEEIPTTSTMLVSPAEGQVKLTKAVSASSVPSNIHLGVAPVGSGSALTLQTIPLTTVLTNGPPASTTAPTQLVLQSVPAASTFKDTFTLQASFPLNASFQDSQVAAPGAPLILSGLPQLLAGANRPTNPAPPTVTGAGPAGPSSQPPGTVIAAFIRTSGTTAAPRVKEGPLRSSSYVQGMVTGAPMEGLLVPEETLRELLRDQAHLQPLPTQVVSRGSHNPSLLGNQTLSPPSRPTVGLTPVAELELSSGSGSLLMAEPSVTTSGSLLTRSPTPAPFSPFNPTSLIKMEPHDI
Chain of ETV6 (P41212 whole entry): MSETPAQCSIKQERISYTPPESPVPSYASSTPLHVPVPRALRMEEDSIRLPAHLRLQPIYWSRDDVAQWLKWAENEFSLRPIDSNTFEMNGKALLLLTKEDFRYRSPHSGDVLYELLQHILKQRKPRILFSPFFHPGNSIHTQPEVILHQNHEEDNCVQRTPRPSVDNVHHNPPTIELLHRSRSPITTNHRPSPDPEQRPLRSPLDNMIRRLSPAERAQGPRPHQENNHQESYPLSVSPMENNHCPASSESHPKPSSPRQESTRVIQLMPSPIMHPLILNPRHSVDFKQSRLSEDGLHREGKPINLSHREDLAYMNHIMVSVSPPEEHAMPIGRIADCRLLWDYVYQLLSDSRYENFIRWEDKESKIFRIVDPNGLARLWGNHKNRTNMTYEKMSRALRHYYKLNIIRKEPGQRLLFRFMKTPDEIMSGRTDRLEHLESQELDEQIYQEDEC

Sequence | binding signal [1] | binding signal [2] | binding signal [3] | binding signal [4] | binding signal [5] | binding signal [6] | binding signal [7] | binding signal [8] | binding signal [9] | binding signal [10] | binding signal [11] | binding signal [12] | binding signal [13] | binding signal [14] | binding signal [15] | binding signal [16] | binding signal [17]
TGGGTG | 1.09 fold enrichment (6-mer frequency, TF over GST control) | 1.01 fold enrichment (6-mer frequency, TF over GST control) | 1.01 fold enrichment (6-mer frequency, TF over GST control) | 1 fold enrichment (6-mer frequency, TF over GST control) | 1.02 fold enrichment (6-mer frequency, TF over GST control) | 1.01 fold enrichment (6-mer frequency, TF over GST control) | 1.07 fold enrichment (6-mer frequency, TF over GST control) | 1.03 fold enrichment (6-mer frequency, TF over GST control) | 1.06 fold enrichment (6-mer frequency, TF over GST control) | 1.08 fold enrichment (6-mer frequency, TF over GST control) | 1.07 fold enrichment (6-mer frequency, TF over GST control) | 1.01 fold enrichment (6-mer frequency, TF over GST control) | 1 fold enrichment (6-mer frequency, TF over GST control) | 1.21 fold enrichment (6-mer frequency, TF over GST control) |  |  | 
GCTAGA |  |  |  |  | 1.02 fold enrichment (6-mer frequency, TF over GST control) |  |  |  | 1.07 fold enrichment (6-mer frequency, TF over GST control) | 1.04 fold enrichment (6-mer frequency, TF over GST control) |  |  |  |  | 1.03 fold enrichment (6-mer frequency, TF over GST control) | 1.01 fold enrichment (6-mer frequency, TF over GST control) | 1 fold enrichment (6-mer frequency, TF over GST control)
